Source: PubChem BioAssay
GC-A act: GC-A (human) enzyme activation. 370,000 tested, 0.14% active. P16066. AID 1671463. activation, % at 10 µM. HEK293 GC-A cells, cGMP TR-FRET, EC30 ANP; 0% at EC30 ANP, 100% saturating ANP; in the data active = activation above about 40%
aDG glyco act: increases alpha dystroglycan glycosylation; AID 624168; Pro5-aDG cells, alpha-DG glycosylation AlphaScreen (IIH6); 0% Pro5, 100% B10-LARGE cell signal; activation, % at 10 µM; 360,000 tested, 0.22% active;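 active = activation of at least 8% versus controls, or a plate z-score of at least 8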;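 note: Pro5 are CHO cells carrying HIG-tagged alpha-DG that lacks glycosylation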
NPR2 activator: GC-B (human) receptor activation; P20594; HEK293-GC-B cells, CNP EC30, cGMP TR-FRET; 0% at EC30 CNP, 100% saturating CNP; activation, % at 10 µM; 370,000 tested, 0.11% active; AID 1920062;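 active = activation at 10 µM reaching about 35% in either raw or pattern-adjusted values, limit read from the data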
Target sequence (P20594 whole entry, looked up): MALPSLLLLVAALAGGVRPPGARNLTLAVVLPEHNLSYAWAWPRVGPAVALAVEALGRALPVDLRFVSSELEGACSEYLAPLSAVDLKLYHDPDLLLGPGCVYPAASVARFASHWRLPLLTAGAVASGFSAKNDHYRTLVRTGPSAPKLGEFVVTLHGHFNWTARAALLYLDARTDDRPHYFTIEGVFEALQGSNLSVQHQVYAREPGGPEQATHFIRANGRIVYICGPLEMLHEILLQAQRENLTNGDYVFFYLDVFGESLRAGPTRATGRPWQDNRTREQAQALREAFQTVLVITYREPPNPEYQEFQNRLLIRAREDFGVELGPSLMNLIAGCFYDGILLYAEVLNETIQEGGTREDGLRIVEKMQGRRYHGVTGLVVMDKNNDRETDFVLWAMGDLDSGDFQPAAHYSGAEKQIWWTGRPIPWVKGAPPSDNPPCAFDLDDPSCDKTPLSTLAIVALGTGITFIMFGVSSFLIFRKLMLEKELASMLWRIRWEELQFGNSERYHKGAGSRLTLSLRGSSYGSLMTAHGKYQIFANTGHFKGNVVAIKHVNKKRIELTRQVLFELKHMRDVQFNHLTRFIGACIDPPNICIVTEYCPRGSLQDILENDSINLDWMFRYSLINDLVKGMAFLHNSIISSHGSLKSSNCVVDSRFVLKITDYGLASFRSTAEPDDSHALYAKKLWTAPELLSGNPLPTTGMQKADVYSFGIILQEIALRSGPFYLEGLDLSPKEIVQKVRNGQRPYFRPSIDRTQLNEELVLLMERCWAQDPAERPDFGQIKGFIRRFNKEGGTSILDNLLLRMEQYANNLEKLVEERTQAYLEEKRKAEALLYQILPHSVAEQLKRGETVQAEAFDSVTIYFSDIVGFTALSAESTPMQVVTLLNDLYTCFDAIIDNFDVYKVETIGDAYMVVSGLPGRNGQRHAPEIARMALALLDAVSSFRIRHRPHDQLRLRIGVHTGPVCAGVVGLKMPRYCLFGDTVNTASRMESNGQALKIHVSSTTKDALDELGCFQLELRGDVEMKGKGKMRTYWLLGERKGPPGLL
HSF-1 act: increases HSF-1 driven luciferase reporter signal. NIH3T3-HGL HSF-1 luciferase reporter, MG132, 8 h; 100% = twice DMSO control signal. activation, % at 9 µM. 300,000 tested, 1.7% active. AID 504408;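 active = mean replicate activation of at least 50% with a set share of replicates each reaching 50%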
HSF1 inh: HSF1 inhibition; NIH3T3-HGL HSE-luciferase, MG132-induced, luminescence 8 h; stronger effect = lower value; AID 2098; 300,000 tested, 0.77% active; activity change, negative = inhibition, % at 7.5 µM (by protocol);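 active = more than half of replicate wells show activity change below -50%, luminescence cut by over half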;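 note: luciferase reports HSF-1 transcriptional activity via heat shock element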
Dyrk1A ADPGlo: blocks rat Dyrk1A kinase activity; 310,000 tested, 0.43% active; AID 504441; ADP-Glo luminescence, NFATc1 peptide; inhibition, % at 12.5 µM; in the data active = inhibition above about 50%
Hits are given with their value; 0 = inactive; - = no result given; ! = not active in a repeat. A selection: hits, their analogues and other compounds. The true share with any hit is near 2.5%.

SMILES	GC-A act	aDG glyco act	NPR2 activator	HSF-1 act	HSF1 inh	Dyrk1A ADPGlo
CCC(CO)n1c(SCc2cc([N+](=O)[O-])cc3c2OCOC3)nc2ccccc2c1=O (stereo unspecified)	0	0	0	56	0	0
CCOC(=O)c1c(NC(=O)CSc2ncnc3ccccc23)sc(C(C)=O)c1C	0	0	0	78.2	0	0
CSc1cccc(NC(=O)COC(=O)c2ccccn2)c1	0	0	0	-	-	0
CCN(CC(=O)Nc1ccc2c(c1)OCCO2)S(=O)(=O)c1ccccc1	0	0	0	0	0	0
c1ccc(CNc2nc(N3CCN(Cc4ccccc4)CC3)nc3ccccc23)cc1	0	0	0	0	-55	-
COC(=O)Cn1ncc2c(C)n(Cc3ccccc3)c(C)c2c1=O	0	0	0	0	0	0
CN(C)CCCNc1oc(-c2ccccc2Cl)nc1S(=O)(=O)c1ccccc1	0	0	0	-	-	0
CC(C)C[C@H]1CNC(=S)N1C[C@H]1CCCN1C[C@H](Cc1ccc(O)cc1)N1C[C@H](Cc2ccc(O)cc2)N(CC2CCCCCC2)C1=S	0	0	0	-	-	-
O=C(Nc1ccccc1-c1ccccc1)c1cccc(C(F)(F)F)c1	0	0	0	0	0	0
COc1cccc(-c2cc(C(=O)Nc3cnn(Cc4ccc(F)cc4)c3)no2)c1	0	0	0	0	0	0
Fc1cccc(-c2nnn3c2nc(Cl)c2ccccc23)c1	0	0	0	454	0	0
COc1cccc(C(=O)c2c[nH]c(C(=O)NCc3ccco3)c2)c1	0	0	0	0	-56	0
CCCCc1cc(O)c(CCCC)c(O)c1	0	0	0	182	0	0
CC1(C)CC(CCN)(Cc2ccccc2Cl)CCO1 (stereo unspecified)	0	0	0	59.6	0	0
COc1cccc(CN2CC(C(=O)NCc3ccc(C)o3)CCC2=O)c1 (stereo unspecified)	0	0	0	108	0	0
Cc1cccc(CSc2nc3c(c(-c4cccs4)c2C#N)CN(C)CC3)c1	0	0	0	77	0	0
CCC(=O)Nc1ccc(C(=O)OCc2ccccc2Cl)cc1	0	0	0	116	0	0
COc1cccc(-c2cc(C(=O)Nc3cccnc3)no2)c1	0	0	0	78	0	0
O=S(=O)(c1ccccc1)N1CCN(C(=S)NCCc2ccccc2)CC1	0	0	0	0	0	0
CCOC(=O)CC(=O)CSc1nc2ccc(C)cc2cc1C#N	0	0	0	-	-	0
Cc1ccc(C(=O)Nc2cccnc2)cc1S(=O)(=O)N1CCCCC1	0	0	0	0	0	0
CC1Cc2cc(/C(O)=C3/C(=O)C(=O)N(CC4CCCO4)C3c3ccco3)ccc2O1 (stereo unspecified)	0	0	0	0	-56	0
COc1ccc(CC(=O)NNC(=O)[C@@H]2CCCC[C@@H]2C(=O)O)cc1	0	0	0	0	0	0
CCOC(=O)c1cnc2ccc(C)cc2c1Sc1ccc(F)cc1	0	0	0	60	0	0
COc1cccc(-c2noc(-c3cccs3)n2)c1	0	0	0	54	0	0
SMILES	GC-A act	aDG glyco act	NPR2 activator	HSF-1 act	HSF1 inh	Dyrk1A ADPGlo
COCCCNC(=S)N(CCO)Cc1cc2cc3c(cc2[nH]c1=O)OCCO3	0	0	0	0	0	0
Cc1ccc2nc(SCC(=O)NCc3ccc(S(N)(=O)=O)cc3)[nH]c2c1	0	0	0	0	0	0
CC1CCCCN1C(=O)c1cc(-c2ccc(Cl)c(Cl)c2)on1 (stereo unspecified)	0	0	0	57	0	0
CCOC(=O)N1CCC(NCCNC(=O)c2cccs2)CC1	0	0	0	0	0	0
Cc1ccccc1-c1nnc(CS(=O)(=O)c2ccccc2)o1	0	0	0	127	0	0
CCOC(=O)c1c(-c2ccc(C)o2)csc1NC(=O)CN1CCCCC1	0	0	0	0	0	0
O=[N+]([O-])c1cc([N+](=O)[O-])c2cc3ccccc3nc2c1	0	0	0	139	0	0
O=C(NCc1ccccn1)c1ccc2ccccc2n1	0	0	0	0	0	0
Cc1cc(Nc2cccc(Cl)c2)nc(-c2ccccc2O)n1	0	0	0	0	-70	0
C=CCn1c(SCC(=O)Nc2cc(C)on2)nc2c([nH]c3ccccc32)c1=O	0	0	0	0	0	-
Cc1ccc(NC(=O)NC(=O)CN2CCN(c3ccc(O)cc3)CC2)c(C)c1	0	0	0	0	-66	0
Cc1cc(S(=O)(=O)Nc2ccc(C(=O)NCC(C)(C)N3CCOCC3)cc2)ccc1F	0	0	0	0	-68.5	0
COCCCC/C(=N\OCCN)c1ccc(C(F)(F)F)cc1	0	0	0	0	-81!	0
O=C(CNS(=O)(=O)c1ccc(Br)s1)NCc1ccccc1	0	0	0	68.9	0	0
Cc1cccc(N2CCN(Cc3nc(-c4cccc(Cl)c4)oc3C)CC2)n1	0	0	0	0	0	0
C#CCNC(=O)C[C@H]1C(=O)N(CC=C)C2=CCCC[C@@]21C(=O)OCC	0	-	0	-	-	-
CCCCn1c(=O)[nH]c(=O)c2c1nc(-c1ccc(OCCC)c(OCC)c1)n2C	0	0	0	0	0	0
CCn1c(CSc2ncccn2)nnc1SCC(=O)N1CCCCC1	0	0	0	0	0	0
COc1ccccc1NC(=S)NC1CCCCCCCCCCC1	0	0	0	0	0	0
COc1cc(OC)cc(C(=O)Nc2cccnc2)c1	0	0	0	0	0	0
COC(=O)c1c(NC(=O)c2ccn(C)n2)sc2c1CCC2	0	0	0	0	0	0
CCc1ccccc1-n1c(SCC(=O)Nc2ccc3c(c2)OCCO3)nc2[nH]ncc2c1=O	0	0	0	0	-68	0
CC(=NNC(=S)SCc1ccccc1)c1ccccn1	0	0	0	95	95	0
OCCn1cnc2c(SCc3ccccc3)ncnc21	0	0	0	-	-	0
c1ccc2c3c([nH]c2c1)CCNC3	0	0	0	162	0	0
O=C(NCC1CCCN(C(=O)c2cccnc2)C1)c1ccc(-c2ccccc2)cc1 (stereo unspecified)	0	0	0	0	0	0
CC(C)C[C@H]1CNC(=S)N1CC1CCN(CCCC2CCCCC2)CC1	0	0	0	-	-	-
CCOc1ccc(S(=O)(=O)NC(C)(C)C)cc1-c1nc2c(C(C)(C)C)nn(C)c2c(=O)[nH]1	57	0	60	0	0	0
COc1cc([N+](=O)[O-])cc2sc(NC(=O)C3CC3)nc12	47	0	0	0	0	0
COc1cc([N+](=O)[O-])cc2sc(NC(=O)C(C)(C)C)nc12	0	0	0	0	0	0
